Compound activity: PubChem, National Center for Advancing Translational Sciences (NCATS)
This is one part of a sample in which hits are shown more often than they occur.
VACV mCherry inh = qHTS for Stage-Specific Inhibitors of Vaccinia Orthopoxvirus: mCherry Reporter Primary qHTS | Vaccinia virus mCherry reporter infection, fluorescence | actives 0.63% (n = 310,000) | Potency, µM (series often up to 36.5 µM), inactives show at the top dose activity change, negative = inhibition, most hits filed as inhibitors | AID 720579, 2013; calls by dose curve; tested in A549 cells; note: potency is the fitted concentration of half-maximal effect; % is set by controls: 0 for no effect and ±100 for the full control effect; nearly all actives have a fitted effect of over 35% in size
MARV entry inh = qHTS for inhibitors of binding or entry into cells for Marburg Virus; Potency, µM (highest dose often 37.8 µM), for inactives: at the top dose activity change, negative = inhibition, most hits filed as inhibitors; actives 1.8% (n = 300,000); Marburg virus pseudotyped entry inhibition, cell reporter; AID 540276, 2011; calls by dose curve; tested in HEK293 cells; note: potency is the fitted concentration of half-maximal effect; % is set by controls: 0 for no effect and ±100 for the full control effect
VACV Venus inh = qHTS for Stage-Specific Inhibitors of Vaccinia Orthopoxvirus: Venus Reporter Primary qHTS. actives 0.46% (n = 330,000). AID 720580, 2013. Potency, µM (series often up to 36.5 µM), for the others: at the highest dose activity change, negative = inhibition, usual class: inhibitors. Vaccinia virus Venus reporter expression, fluorescence; calls by dose curve; tested in A549 cells; note: potency is the fitted concentration of half-maximal effect; % is set by controls: 0 for no effect and ±100 for the full control effect; nearly all actives have a fitted effect of over 30% in size
Cycloheximide cs = Cycloheximide Counterscreen for Small Molecule Inhibitors of Shiga Toxin | AID 2314, 2010 | cell reporter, cycloheximide protein synthesis inhibition counterscreen | max response, % | actives 12% (n = 300,000); in the data active = max response mostly above about 13%, no sharp cut-off; inactive = mostly below about 14%; note: read at 38.3 µM for the half of the compounds with a filed dose; 0% is about no effect
Shiga toxin inh = A qHTS for Small Molecule Inhibitors of Shiga Toxin. actives 9.2% (n = 290,000). AID 2315, 2010. Vero cells, Shiga toxin protein synthesis inhibition reporter. inhibition, % at 38.7 µM; in the data active = inhibition mostly above about 28%, no sharp cut-off; inactive = mostly below about 43%; note: 0% is about no effect
LASV entry inh = qHTS for Inhibitors of binding or entry into cells for Lassa Virus | Lassa virus pseudotype entry inhibition, cell reporter | Potency, µM (doses to about 37.9 µM), without a hit: at the top dose activity change, negative = inhibition, hits mostly inhibitors | actives 1.2% (n = 300,000); calls by dose curve; tested in HEK293 cells; note: potency is the fitted concentration of half-maximal effect; % is set by controls: 0 for no effect and ±100 for the full control effect; nearly all actives have a fitted effect of over 50% in size
* hit, by the source's call; i = inactive; ? = inconclusive; · = no result shown; [ ] = another dose, or the depositor's remark.

SMILES	VACV mCherry inh	MARV entry inh	VACV Venus inh	Cycloheximide cs	Shiga toxin inh	LASV entry inh
COc1cc(C)ccc1OCCOc1c(C)cccc1Cl	-0.9%	9.7%	-6.9%	23.9*	57.3*	-0.7%
CN1C(=O)c2ccc(NC(=O)c3ccc(Cl)cc3Cl)cc2C1=O	·	·	·	22.0*	14.1	·
O=C(CSc1n[nH]c(=O)n1-c1cccnc1)N1CCOCC1	i	0.5%[46.1 µM]	1.5%	20.0*	4.4	1.3%
O=C(NCc1ccccc1)c1cc(-c2cccc(O)c2)on1	-8.3%	·	-13.9%	25.0*	60.9*	·
COc1cc2ncn(-c3cc(OCc4ccccc4C(F)(F)F)c(C(=O)N(C)C)s3)c2cc1OC	·	·	·	·	·	3.6%
COC(=O)c1cc(S(=O)(=O)Nc2cccc(C)c2C)cn1C	?	·	-20.1%	-2.0	-1.6	·
Cc1ccc(NC(=O)CN2C(=O)S/C(=C\c3cc(Cl)c(OCC(=O)O)c(Cl)c3)C2=O)cc1	·	·	·	-3.1	·	·
CCN(CC)CCNC(=O)c1ccc(NC(=O)Cc2cccc3ccccc23)cc1	-5.1%	11.2µM*	-11.8%	-4.9	13.9	-12.0%[46.1 µM]
C=CCN1CC[C@@H](O)C(=C)S1(=O)=O	-20.5%	·	-11.2%	·	·	·
c1cncc(OC2CCN(Cc3ccc4c(c3)CN(Cc3ccc5c(c3)OCCO5)CCO4)CC2)c1	-23.2%	·	-16.9%	·	·	·
COc1ccc(-c2ccc(CCC(=O)O)n2-c2ccccc2C(F)(F)F)cc1	-9.3%	-5.9%[46.1 µM]	-12.1%	·	·	-21.5%[46.1 µM]
CCOC(=O)c1[nH]c(C)c(C(=O)Nc2ccc(F)cc2)c1C	-11.1%	·	-4.1%	-1.5	7.1	·
CS(=O)(=O)N(CC(=O)Nc1ccc2c(c1)OCO2)Cc1ccccc1	-11.4%	15.9%	-5.5%	12.7*	28.0	11.1%
O=C(OCC1CC(c2ccccn2)=NO1)c1ccc(Br)cc1 (stereo not given)	-16.1%	-0.6%	5.6%	56.2*	40.9	?
CN(C)c1ccc(CN(C(=O)c2ccccc2Br)C2CCS(=O)(=O)C2)cc1 (stereo not given)	·	·	·	10.4*	34.8*	·
CCOC(=O)[C@H]1[C@H]2COc3ccccc3[C@@H]2N2C(=O)[C@@H](C)NC(=O)[C@@]12C	-16.7%	·	-2.7%	·	·	·
COC(=O)c1ccccc1NC(=S)NC(=O)c1ccccc1	·	-3.3%	-5.7%	9.0*	48.6	3.0%
COc1cc(NC(=O)C(CC(C)C)NS(=O)(=O)c2ccc3c(c2)CCCC(=O)N3)cc(OC)c1 (stereo not given)	-5.5%	·	-9.4%	·	·	-21.7%[46.1 µM]
Cc1sc2ncn(/N=C/c3ccco3)c(=O)c2c1C	i	?	23.8%	38.7*	53.8*	?
O=C(O)C1OC1(c1ccccc1Cl)c1ccccc1Cl (stereo not given)	-19.3%	4.6%	-3.2%	·	·	2.1%[46.1 µM]
CCCCc1nc2cc(C(=O)N3CCCC(OCCC)C3)ccc2o1 (stereo not given)	·	·	·	47.5*	103.3*	·
COc1ccc(CCNC(=O)CCN2C(=O)[C@@H]3Cc4ccccc4CN3C2=O)cc1OC	·	·	·	-1.3	-7.1	·
CC(C)(C)c1cc(NCCCn2ccnc2)n2ncc(-c3ccc(Cl)cc3)c2n1	?	?	?	58.2*	86.6*	?
Cc1ccnc(NC(=O)c2ccc(C(=O)c3ccccc3)cc2)c1	-6.5%	6.31µM*	-13.3%	·	·	2.24µM*
CCn1c(CNC(=O)c2ccccc2F)cc2ccccc21	-13.8%	-3.6%	-6.5%	23.6*	142.0*	-25.7%
SMILES	VACV mCherry inh	MARV entry inh	VACV Venus inh	Cycloheximide cs	Shiga toxin inh	LASV entry inh
O=C(NCCN1C(=O)S/C(=C\c2ccccc2)C1=O)c1cc(S(=O)(=O)N2CCOCC2)c(Cl)cc1Cl	-2.7%	?	-15.2%	-0.7	-5.7	?
CCOc1ccccc1C(=O)Nc1ccc2nc3n(c(=O)c2c1)CCCCC3	·	·	·	-1.5	10.4	·
CCc1nnc(SCc2ccc(F)cc2Cl)c2cc3sc(C)cc3n12	-3.7%	·	-10.7%	·	·	7.8%[46.1 µM]
Cc1ccc(C(=O)Nc2cnc3sc(C)nn3c2=O)cc1	·	1.1%	-8.1%	37.0*	58.3*	?
Cc1cc(NC(=O)CSc2nc3cc(Cl)ccc3o2)no1	-8.4%	12.7%[46.1 µM]	2.9%	-3.5	-7.3	4.2%[46.1 µM]
COc1ccc(Nc2cc(C)c3cc([N+](=O)[O-])ccc3n2)cc1	·	·	·	11.0*	20.7	·
Fc1ccc(-c2nnc(Cc3nnc(-c4ccc(F)cc4)o3)o2)cc1	·	7.9%	·	-5.7	-9.0	2.8%
CCc1cc(CNC(=O)c2cc(COc3ccc(C)nc3)on2)on1	-12.3%	-0.8%	-8.8%	44.1*	59.2*	2.1%
C[C@@H](CN1C(=O)C(=O)NC[C@@H]1C)NC(=O)CC12CC3CC(CC(C3)C1)C2	i	·	-2.3%	-1.4	-4.6	·
O=C(COC(=O)c1cc(-c2ccc(Cl)s2)nc2ccccc12)NCc1ccco1	·	?	-18.3%	15.8*	18.1	13.8%
COc1ccccc1CNC(=O)CCC1N=C2c3ccccc3N=C(SCC(=O)Nc3ccc(F)cc3)N2C1=O (stereo not given)	i	·	-19.1%	·	·	-15.1%[46.1 µM]
Cn1cc(/C=C2\SC(=S)N(N3CCOCC3)C2=O)c2ccccc21	i	16.4%[46.1 µM]	-7.3%	-0.9	-16.3	-10.2%[46.1 µM]
CC1CCN(C(=O)COC(=O)c2n[nH]c3ccccc23)CC1	·	?	-10.7%	41.0*	79.3*	5.4%
Fc1ccccc1Cc1noc(CN2CCN(c3ccc(Cl)cn3)CC2)n1	-12.1%	?	-14.7%	1.0	0.3	?
COc1ccc(-c2csc(NC(=O)CN3C(=O)NC4(CCCC4)C3=O)n2)cc1OC	-3.7%	10.1%	-14.7%	·	·	1.9%
COC(=O)c1cc(-c2ccc(NC(C)=O)cc2)nc2ccccc12	-8.9%	?	-8.2%	-5.2	-6.9	?
COc1cc(/C=N/NC(=O)c2cccc([N+](=O)[O-])c2)ccc1OCc1ccccc1	·	-22.7%	·	2.3	-16.0	5.9%
COc1cc(-c2noc(-c3ccco3)n2)cc(OC)c1OC	-13.5%	-41.2%	-16.6%	18.3*	80.2*	-5.7%
Cc1ccc(O)c(NC(=O)CCC2CCCCC2)c1	?	0.2%	?	34.5*	138.1*	-13.4%
Clc1ccc(-c2ccnc3nc(N4CCOCC4)nn23)c(Cl)c1	-23.6%	-2.7%[46.1 µM]	-7.8%	·	·	27.5%
CCCc1nc2c(C)cc(C)cc2c(N)c1CC	·	23.1µM*	·	1.7	-13.0	-1.4%
CN1C(=O)/C(=C/c2cc3c(cc2Br)OCO3)NC1=S	-25.7%	?	-11.7%	-7.1	-5.2	3.6%[46.1 µM]
O=C(c1cc2c(s1)CCCC2)N1CCN(C(=O)C2CCCO2)CC1 (stereo not given)	·	2.1%	·	12.3	14.2	-5.2%
N#CCCn1nnc(-c2ccccc2F)n1	-13.8%	25.9%	-2.4%	-3.5	-15.9	0.8%
CCc1c(C(=O)Nc2ccccc2C(N)=O)csc1C	·	·	·	30.8*	37.7	·
CC1(C)OC(=O)C(=NNc2ccc(Br)cc2)C(=O)O1	-10.0%	2.2%	-3.6%	31.2*	115.2*	2.6%
Fc1ccc(CSc2ccc(-c3ccc4c(c3)OCO4)nn2)cc1	-24.5%	-9.6%	-23.6%	10.9*	6.1	5.3%
CCOc1ccc(/C(O)=C2/C(=O)C(=O)N(c3ncccn3)C2c2ccccc2)cc1 (stereo not given)	·	-10.2%	·	66.4*	57.8*	1.0%
CS(=O)(=O)NCc1ccc(C(=O)NCCOc2ccccc2)cc1	·	?	·	49.6*	62.6*	-16.8%
